Experimental data taken from PubChem BioAssay (Tox21).
Results filed as inconclusive are left out. Active and inactive are the calls of the source. Unless noted, the call rests on the fitted dose curve.

What was measured:
[1] = Nuclear factor erythroid 2-related factor 2/antioxidant responsive element (Nrf2/ARE) small molecule agonists: qHTS cell viability counter screen in human keratinocytes (AID 1919968; active means well fitted curve in the direction sought with a large enough effect in the repeat runs; an effect the other way counts as inactive or inconclusive; further: nearly all actives have a fitted effect of over 55% in size)
Outline: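 Seed 1,500 KeratinoSens cells per well, then incubate 5 h at 37 C/5% CO2. Add compounds in DMSO and incubate 23 h. Add CellTiter-Fluor, wait 1 h and read fluorescence.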

[2] = Nuclear factor erythroid 2-related factor 2/antioxidant responsive element (Nrf2/ARE) small molecule agonists: luciferase reporter gene qHTS assay in human keratinocytes (AID 1919969); further: nearly all actives have a fitted effect of over 35% in size
[3] = target: Gonadotropin-releasing hormone receptor (Homo sapiens) (UniProt P30968); assay: Human gonadotropin-releasing hormone receptor (GnRHR) small molecule agonists, calcium flux assay in GnRHR-HEK293 cells (AID 1920063); further: nearly all actives have a fitted effect of over 35% in size
Chain of Gonadotropin-releasing hormone receptor (Homo sapiens) (P30968 whole entry, looked up): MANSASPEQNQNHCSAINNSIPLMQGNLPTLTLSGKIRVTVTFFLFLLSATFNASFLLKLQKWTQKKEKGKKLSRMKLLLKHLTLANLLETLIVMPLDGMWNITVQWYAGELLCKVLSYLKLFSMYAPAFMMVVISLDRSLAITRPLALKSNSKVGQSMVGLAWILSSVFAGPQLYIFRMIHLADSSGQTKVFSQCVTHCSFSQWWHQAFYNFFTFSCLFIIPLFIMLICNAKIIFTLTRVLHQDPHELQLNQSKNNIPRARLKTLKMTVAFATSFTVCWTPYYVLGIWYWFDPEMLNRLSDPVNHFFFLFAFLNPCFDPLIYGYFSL
Outline: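 Cells: HEK293 stably expressing human GnRHR. Steps: overnight (18 h) culture, 1 h calcium dye loading at 37 C, compound addition, kinetic fluorescence read at 480/540 nm. Each compound tested at 15 concentrations in triplicate.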

[4] = target: KiSS-1 receptor (Homo sapiens) (UniProt Q969F8); assay: Human kisspeptin (KISS1R) small molecule agonists, calcium flux assay in KISS1R-HEK293 cells (AID 1920064; active means well fitted curve in the direction sought with a large enough effect in the repeat runs; an effect the other way counts as inactive or inconclusive)
Chain of KiSS-1 receptor (Homo sapiens) (Q969F8 whole entry, looked up): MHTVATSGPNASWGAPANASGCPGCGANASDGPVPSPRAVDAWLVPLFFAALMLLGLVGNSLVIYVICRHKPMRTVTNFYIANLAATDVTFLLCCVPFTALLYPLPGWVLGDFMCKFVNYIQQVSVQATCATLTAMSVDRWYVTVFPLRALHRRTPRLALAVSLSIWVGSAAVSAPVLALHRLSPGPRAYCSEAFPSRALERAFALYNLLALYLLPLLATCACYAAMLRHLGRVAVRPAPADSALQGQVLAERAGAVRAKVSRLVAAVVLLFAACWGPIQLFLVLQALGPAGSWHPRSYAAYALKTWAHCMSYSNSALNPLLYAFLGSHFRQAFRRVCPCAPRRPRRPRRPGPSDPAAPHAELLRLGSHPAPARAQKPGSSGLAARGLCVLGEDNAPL
Outline: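 Cells plated and incubated 18 h; dye added, 1 h at 37 C; compounds in DMSO pinned in; signal read at 480/540 nm every second for 3 min. Each compound tested at 15 concentrations in triplicate.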

[5] = G protein-coupled receptor (GPCR) small molecule agonists, calcium flux assay: HEK293 wild type cell line counter screen (AID 1920065)
Outline: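 Counter-screen of the Tox21 10K library for non-specific calcium release: dye-loaded cells received compounds in DMSO and were monitored by kinetic fluorescence (480/540 nm, 3 min). Fifteen concentrations, run in triplicate.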

[6] = p53 small molecule agonists, cell-based qHTS assay with human liver microsomes (AID 1963577);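 further: p53 response element beta-lactamase reporter cells with liver microsomes plus NADPH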
Outline: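 HLM-supplemented p53RE-bla reporter assay: 16 h compound exposure at 37 C, microsomes and NADPH each 0.5 mg/mL final, read by fluorescence intensity.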

[7] = p53 small molecule agonists, cell-based qHTS assay with rat liver microsomes (AID 1963578)
Outline: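 Quantitative HTS of the Tox21 10K library: p53RE-bla cells, rat liver microsomes plus NADPH at 0.5 mg/mL final each, 16 h at 37 C, beta-lactamase fluorescence detection.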

[8] = p53 small molecule agonists, cell-based qHTS assay with human liver microsomes: qHTS cell viability counter screen (AID 1963579); further: nearly all actives have a fitted effect of over 45% in size
Outline: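 Viability of p53RE-bla cells is measured as CellTiter-Glo luminescence following a 16 h, 37 C incubation with compound, liver microsomes from human donors and NADPH.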

[9] = p53 small molecule agonists, cell-based qHTS assay with rat liver microsomes: qHTS cell viability counter screen (AID 1963580); further: nearly all actives have a fitted effect of over 45% in size
Outline: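 Viability is assessed in parallel with the p53 reporter read: HCT-116 p53RE-bla cells receive compounds plus rat microsomes and NADPH (0.5 mg/mL final apiece), incubate 16 h at 37 C, and then CellTiter-Glo luminescence is recorded.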

[10] = p53 small molecule agonists, cell-based qHTS assay: qHTS cell viability counter screen (AID 1963581); further: nearly all actives have a fitted effect of over 45% in size
Outline: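 Cells: HCT-116 with p53 response element-driven beta-lactamase. Treatment: 16 h, 37 C, compounds in DMSO. Read: CellTiter-Glo luminescence after 30 min RT.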

[11] = p53 small molecule agonists, cell-based qHTS assay (AID 1963582; active means well fitted activation curve with a large enough effect in the signal ratio in the repeat runs, not every such curve was filed as active; the % refers to the signal ratio)
Outline: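 Quantitative HTS in p53RE-bla cells: after a 5 h settling period, compounds delivered in DMSO were left on cells for 16 h at 37 C, and reporter induction was measured as fluorescence following 2 h substrate loading.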

[12] = target: 5-hydroxytryptamine receptor 2A (Homo sapiens) (UniProt P28223); assay: 5-hydroxytryptamine receptor 2A (HTR2A) small molecule antagonists, cell-based qHTS assay (AID 1963586); further: nearly all actives have a fitted effect of over 45% in size
Chain of 5-hydroxytryptamine receptor 2A (Homo sapiens) (P28223 whole entry, looked up): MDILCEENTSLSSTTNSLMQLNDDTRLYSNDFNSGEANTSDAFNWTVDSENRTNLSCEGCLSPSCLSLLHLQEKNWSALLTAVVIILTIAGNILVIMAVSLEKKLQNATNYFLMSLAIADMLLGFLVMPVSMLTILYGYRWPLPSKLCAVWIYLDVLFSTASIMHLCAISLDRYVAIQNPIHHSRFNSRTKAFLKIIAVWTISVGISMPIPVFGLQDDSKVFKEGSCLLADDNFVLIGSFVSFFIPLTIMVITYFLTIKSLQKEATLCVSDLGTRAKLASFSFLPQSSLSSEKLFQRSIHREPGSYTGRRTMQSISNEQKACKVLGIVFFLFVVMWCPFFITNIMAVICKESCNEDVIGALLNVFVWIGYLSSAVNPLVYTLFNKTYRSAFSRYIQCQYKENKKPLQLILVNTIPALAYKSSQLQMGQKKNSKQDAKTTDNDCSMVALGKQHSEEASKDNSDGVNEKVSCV
Outline: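 Antagonist-mode intracellular calcium assay: DOI (4 nM) added after 5 min compound pre-incubation at room temperature to dye-loaded HTR2A-CHO cells. Fluorescence followed for 3 min, sampled every second.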

[13] = target: 5-hydroxytryptamine receptor 2A (Homo sapiens) (UniProt P28223); assay: 5-hydroxytryptamine receptor 2A (HTR2A) small molecule agonists, cell-based qHTS assay (AID 1963587); further: nearly all actives have a fitted effect of over 30% in size
Outline: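 CHO cells stably expressing human HTR2A, plated 18 h, loaded with calcium dye 1 h at 37 C. Agonist mode: compounds added and intracellular calcium fluorescence recorded kinetically for 2 min at 1 sec intervals.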

[14] = target: Muscarinic acetylcholine receptor M1 (Homo sapiens) (UniProt P11229); assay: Cholinergic receptor muscarinic 1 (CHRM1) small molecule antagonists, cell-based qHTS assay (AID 1963588); further: nearly all actives have a fitted effect of over 40% in size
Chain of Muscarinic acetylcholine receptor M1 (Homo sapiens) (P11229 whole entry, looked up): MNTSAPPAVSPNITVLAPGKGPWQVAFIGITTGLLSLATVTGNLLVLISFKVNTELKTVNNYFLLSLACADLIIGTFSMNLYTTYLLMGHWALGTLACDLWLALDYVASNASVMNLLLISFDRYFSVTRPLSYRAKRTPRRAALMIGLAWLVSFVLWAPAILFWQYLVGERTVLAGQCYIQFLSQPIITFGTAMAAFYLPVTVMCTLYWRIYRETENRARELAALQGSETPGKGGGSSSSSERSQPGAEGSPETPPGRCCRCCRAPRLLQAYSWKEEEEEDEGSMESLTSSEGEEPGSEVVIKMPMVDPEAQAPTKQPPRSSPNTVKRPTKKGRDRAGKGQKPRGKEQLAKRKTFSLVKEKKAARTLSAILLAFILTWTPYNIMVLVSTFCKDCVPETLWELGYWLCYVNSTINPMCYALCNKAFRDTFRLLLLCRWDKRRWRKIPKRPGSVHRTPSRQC
Outline: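 CHRM1-CHO calcium-flux assay, antagonist mode. Cells were seeded 18 h, dye-loaded 1 h at 37 C and given compound for 5 min at RT, then acetylcholine was added at 50nM. FDSS fluorescence was read 3 min; 15 concentrations, three runs.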

[15] = target: Muscarinic acetylcholine receptor M1 (Homo sapiens) (UniProt P11229); assay: Cholinergic receptor muscarinic 1 (CHRM1) small molecule agonists, cell-based qHTS assay (AID 1963589); further: nearly all actives have a fitted effect of over 35% in size
Outline: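 Agonist-mode qHTS in CHO cells stably carrying human muscarinic M1. Intracellular calcium is tracked by fluorescence every second after compound transfer; each compound runs at 15 concentrations in three independent runs.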

[16] = cAMP Responsive Elements (CRE) small molecule agonists, cell-based qHTS assay (AID 1963590)
Outline: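 Agonist mode qHTS in CRE-bla HEK 293T cells: compounds dosed from DMSO for 3 h at 37 C/5% CO2, followed by LiveBLAzer B/G FRET substrate for 2 h at room temperature.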

[17] = cAMP Responsive Elements (CRE) small molecule antagonists, cell-based qHTS assay (AID 1963591; active means well fitted inhibition curve with a large enough effect in the signal ratio in the repeat runs, not every such curve was filed as active; the % refers to the signal ratio)
Outline: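 Antagonist mode: test compounds are co-incubated with the adenylyl cyclase activator NKH477 (0.25 uM final) on CRE-bla HEK293T cells for 3 h at 37 °C, followed by LiveBLAzer substrate loading.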

[18] = target: D(2) dopamine receptor (Homo sapiens) (UniProt P14416); assay: Dopamine D2 receptor (DRD2) small molecule agonists, cell-based qHTS assay (AID 1963594); further: nearly all actives have a fitted effect of over 35% in size
Chain of D(2) dopamine receptor (Homo sapiens) (P14416 whole entry, looked up): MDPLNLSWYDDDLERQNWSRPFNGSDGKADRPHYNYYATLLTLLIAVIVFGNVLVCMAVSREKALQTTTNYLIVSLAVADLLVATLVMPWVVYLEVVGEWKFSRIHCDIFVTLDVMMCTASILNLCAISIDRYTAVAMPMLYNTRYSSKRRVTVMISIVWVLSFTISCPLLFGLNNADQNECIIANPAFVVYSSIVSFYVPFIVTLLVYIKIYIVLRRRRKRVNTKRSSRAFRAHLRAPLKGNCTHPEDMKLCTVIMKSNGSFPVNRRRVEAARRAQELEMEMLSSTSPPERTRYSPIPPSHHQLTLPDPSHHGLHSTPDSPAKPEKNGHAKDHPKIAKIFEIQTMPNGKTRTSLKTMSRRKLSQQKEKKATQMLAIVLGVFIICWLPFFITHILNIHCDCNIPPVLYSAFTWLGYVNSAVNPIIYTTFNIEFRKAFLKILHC
Outline: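 HEK293 cells stably expressing human DRD2, pre-treated with PDE inhibitor Ro20-1724 (0.1 mM final) and compound 10 min at room temperature, then stimulated with NKH477 (200nM […]) for 30 min. cAMP read by HTRF (665/620 nm).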

[19] = target: D(2) dopamine receptor (Homo sapiens) (UniProt P14416); assay: Dopamine D2 receptor (DRD2) small molecule antagonists, cell-based qHTS assay (AID 1963595; active means well fitted inhibition curve with a large enough effect in the signal ratio in the repeat runs, with a control signal flat; the % refers to the signal ratio)
Outline: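 Antagonism was scored as restored cAMP in HEK293-DRD2 cells. These cells were stimulated with 200 nM NKH477 and 12 nM quinpirole for 30 min at room temperature, in the presence of 0.1 mM Ro20-1724.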

[20] = target: Beta-2 adrenergic receptor (Homo sapiens) (UniProt P07550); assay: Adrenergic beta2 receptor (ADRB2) small molecule antagonists, cell-based qHTS assay (AID 1963592); further: series mostly up to about 92 µM; nearly all actives have a fitted effect of over 50% in size
Chain of Beta-2 adrenergic receptor (Homo sapiens) (P07550 whole entry, looked up): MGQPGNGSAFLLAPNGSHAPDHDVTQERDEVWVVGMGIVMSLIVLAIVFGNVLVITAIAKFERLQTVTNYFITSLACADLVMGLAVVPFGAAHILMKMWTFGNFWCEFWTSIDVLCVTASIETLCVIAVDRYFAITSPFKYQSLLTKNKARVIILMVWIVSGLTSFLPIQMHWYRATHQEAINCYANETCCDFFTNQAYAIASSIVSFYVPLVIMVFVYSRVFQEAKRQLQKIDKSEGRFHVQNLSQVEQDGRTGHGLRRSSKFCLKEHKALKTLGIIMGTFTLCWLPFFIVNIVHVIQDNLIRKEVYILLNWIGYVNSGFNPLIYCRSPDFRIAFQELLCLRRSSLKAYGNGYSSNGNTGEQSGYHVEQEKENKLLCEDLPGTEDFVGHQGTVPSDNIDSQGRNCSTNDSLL
Outline: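 Cells (CHO, stable ADRB2 overexpression) incubated 18-20hr at 37C; compounds added from DMSO; agonist mix (1nM isoproterenol, 100uM IBMX, 25uM Ro-20-1724) added; 0.5hr RT; d2-cAMP and anti-cAMP-cryptate added; 1hr RT; 665/615 nm read.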

Measured: Potency

C=CC(O)CCCCC (stereo not drawn)
inactive: [1] | [2] | [3] | [4] | [5] | [6] | [7] | [8] | [9] | [10] | [11] | [12] | [13] | [14] | [15] | [16] | [17] | [18] | [19]

OCCOc1ccc(OCCO)cc1
inactive: [1] | [2] | [3] | [4] | [5] | [6] | [7] | [8] | [9] | [10] | [11] | [12] | [13] | [14] | [15] | [16] | [17] | [18] | [19]

CC(C)(C)NC(N)=O
inactive: [1] | [2] | [3] | [4] | [5] | [6] | [7] | [8] | [9] | [10] | [11] | [12] | [13] | [14] | [15] | [16] | [17] | [20] | [19]

CC1=CCC(C(C)(C)O)CC1 (stereo not drawn)
inactive: [1] | [2] | [3] | [4] | [5] | [6] | [7] | [8] | [9] | [10] | [11] | [12] | [13] | [14] | [15] | [16] | [20] | [18] | [19]

CCCCC(CC)CCC(CC(C)C)OS(=O)(=O)O (stereo not drawn)
inactive: [1] | [2] | [3] | [4] | [5] | [6] | [7] | [8] | [9] | [10] | [11] | [12] | [13] | [14] | [15] | [16] | [20] | [18] | [19]

C[Si](C)(C)O[Si](C)(C)O[Si](C)(C)C
inactive: [1] | [2] | [3] | [4] | [5] | [6] | [7] | [8] | [9] | [10] | [11] | [12] | [13] | [14] | [15] | [16] | [17] | [18] | [19]

CC(C)(C)S
inactive: [1] | [2] | [3] | [4] | [5] | [6] | [7] | [8] | [9] | [10] | [11] | [12] | [13] | [14] | [15] | [16] | [17] | [18] | [19]
